High-throughput results: PubChem BioAssay, National Center for Advancing Translational Sciences (NCATS)
Hits are enriched below; roughly 1% of the tested compounds scored in any of these assays.
TexasRed fluor = counter-screen for TRb-SRC2 inhibitors: fluorescence interference | TRb/SRC2 Texas Red total fluorescence interference | actives 0.29% (n = 280,000) | AID 1479 | Potency, µM (highest dose often 106 µM), inactives show at the highest dose fluorescence change, negative = quenching; active = well fitted curve in either direction with a large enough effect; inconclusive = small, poorly fitted or top-dose-only effect; note: potency is the fitted concentration of half-maximal effect; % is set by controls: 0 for no effect and ±100 for the full control effect
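Human TRβ ligand-binding domain (0.6 uM) and Texas Red SRC2 peptide (20 nM) in Tris buffer with 1 uM T3 and 5% DMSO were incubated with pinned compound for 5 hr at ambient temperature. Total fluorescence was computed as S + 2P (555/632 nm).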
FBPA coupling cs = counter-screen for Giardia aldolase inhibitors: coupling enzyme system; coupling enzyme system counterscreen, AmpLite Red fluorescence; actives 0.67% (n = 290,000); activity change, negative = inhibition, % at 58.2 µM, hits read low; in the data active = activity change below about -30%; note: % is set by controls: 0 for no effect and ±100 for the full control effect
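Counterscreen lacking aldolase: glyceraldehyde-3-phosphate coupling-enzyme reagent preincubated 10 min at RT with compound (at 57.5 uM final), then substrate/coupling system with AmpLite Red added; fluorescence read at 525/598 nm after 20 min RT.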
NPSR antag = blocks cAMP signaling of the human neuropeptide S receptor | CHO-NPSR cells, cAMP TR-FRET, antagonist mode | actives 1% (n = 220,000) | Q6W5P4 | Potency, µM (doses to about 38.3 µM), for the others: at the top dose activity change, negative = inhibition, actives largely listed as inhibitors | AID 1461; note: potency is the fitted concentration of half-maximal effect; % is set by controls: 0 for no effect and ±100 for the full control effect; nearly all actives have a fitted effect of over 50% in size
TRb SRC2 PPI = disrupts binding of human TR beta to SRC2. Potency, µM (doses to about 106 µM), without a hit: top-dose activity change, negative = inhibition, actives largely listed as inhibitors. actives 0.065% (n = 280,000). P10828. TRbeta-SRC2 peptide binding, fluorescence polarization; receptor liganded with 1 µM T3;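 note: potency is the fitted concentration of half-maximal effect; plate controls were bound peptide for no effect and peptide without receptor for full effect; nearly all actives have a fitted effect of over 50% in size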
Target sequence (P10828 whole entry, looked up): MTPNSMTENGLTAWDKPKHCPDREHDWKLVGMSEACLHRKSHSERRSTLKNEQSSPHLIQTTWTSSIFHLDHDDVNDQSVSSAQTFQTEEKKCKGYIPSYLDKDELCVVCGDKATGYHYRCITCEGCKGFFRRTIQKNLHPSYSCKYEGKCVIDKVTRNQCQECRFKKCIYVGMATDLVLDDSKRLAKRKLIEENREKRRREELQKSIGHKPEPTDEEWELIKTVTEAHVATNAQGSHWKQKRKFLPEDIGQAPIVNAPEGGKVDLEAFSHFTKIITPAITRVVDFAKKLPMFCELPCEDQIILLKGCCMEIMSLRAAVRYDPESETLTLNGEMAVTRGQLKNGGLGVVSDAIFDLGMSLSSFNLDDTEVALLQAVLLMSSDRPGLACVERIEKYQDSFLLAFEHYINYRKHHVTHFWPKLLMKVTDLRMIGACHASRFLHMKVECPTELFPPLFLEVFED
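Quantitative HTS by FP: 0.6 uM TRb LBD, 20 nM labeled SRC2 20-mer, 1 uM T3, 5% DMSO; 5 hr ambient incubation; % activity per concentration and potencies from concentration series.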
TCR activator = activators of T cell receptors; 330,000 tested, under 10 active; AID 504894; Potency, µM (doses to about 9.22 µM), for the others: top-dose activation of IL-2 secretion, usual class: activators; primary human leukocytes, anti-CD3, IL-2 HTRF, 48 h; note: % of control where 0% means no effect
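Primary human leukocytes receive a-CD3 beads and test compound and are incubated 48 hr. Secreted IL-2 is then assayed by HTRF, measuring 665nm acceptor emission after 320nm excitation of the europium donor.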
TSHR antagonist = human thyrotropin receptor antagonism; P16473; actives 0.2% (n = 330,000); TSHR-expressing cells, TSH-stimulated cAMP HTRF, 2 h; stronger effect = lower value; activity change, negative = inhibition, % at 11.5 µM;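 active = activity change below a set negative limit, meaning inhibition stronger than a set level, cut at about -70% in these data; inconclusive = activity change between two set negative limits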; note: % is set by controls: 0 for no effect and ±100 for the full control effect
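Cell-based HTRF cAMP assay; TSHR cells + compound, TSH EC80 (4nM final), 2 h, 37 deg C. Lysis with anti-cAMP cryptate and cAMP-d2, 30 min RT, read 665/620 nm.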
Active calls of the source: *; ? = inconclusive; . = no result given; [ ] = remark or other dose. Unless noted, calls come from the whole dose curve; as a rule, active = well fitted curve in the direction sought with a large enough effect; inconclusive = small, poorly fitted or top-dose-only effect, or another doubt; inactive = no such curve, though single readings can be large; an effect the other way counts as inactive or inconclusive.

SMILES	TexasRed fluor	FBPA coupling cs	NPSR antag	TRb SRC2 PPI	TCR activator	TSHR antagonist
CCc1ccc(CNC(=O)c2sc3ncccc3c2-n2c(C)ccc2C)cc1	-29.0%	.	.	3.9%	.	.
O=C(Nc1ccccc1)/C(=C\c1cccs1)NC(=O)c1ccccc1	0.0282µM*[quencher]	1.6	3.8%	-12.9%	-6.4%[46.1 µM]	21.7
CC(C)(C)C(=O)C(Oc1ccc(Cl)cc1)n1ccnc1 (configuration not stated)	0.6%	.	.	-5.1%	.	.
CCc1nnc(NS(=O)(=O)c2ccc(NC(=S)NC(=O)/C=C/c3ccc(F)cc3)cc2)s1	5.4%	0.0	10µM*	5.2%	-1.8%[46.1 µM]	-28.9
O=C(NCCCn1ccnc1)c1noc2c1CCCC2	0.1%	1.1	10.5%[46.1 µM]	0.3%	.	-14.9
Cc1[nH]n(-c2ccccc2)c(=O)c1C(C[N+](=O)[O-])c1ccc(Br)cc1 (configuration not stated)	0.1%	-13.5	-2.7%[46.1 µM]	-23.2%	-2.6%	5.6
O=[N+]([O-])c1c(Nc2ccccc2O)cc(Cl)c2nonc12	.	-3.9	.	.	-1.8%	-76.5*
COc1ccc2c(c1)Cc1sc(NC(=O)c3ccccc3C)nc1-2	0.0028µM*[quencher]	.	.	-12.1%	.	.
CC(=O)c1ccc(NC(=O)C2=CC(c3ccc(C)cc3)=NS(=O)(=O)N2C)cc1	1.4%	.	.	1.0%	.	.
CN(c1nnc(NC(=O)Nc2ccccc2C(F)(F)F)s1)C1CCCCC1	1.3%	.	.	-0.8%	.	.
Cc1ccc(OCc2nc(-c3ccc(C(=O)N4CCN(c5cccc(C(F)(F)F)c5)CC4)cc3)oc2C)cc1	-6.7%	.	.	9.7%	.	.
COc1cccc(C(C[N+](=O)[O-])c2c(C)[nH]n(-c3ccccc3)c2=O)c1 (configuration not stated)	.	-44.3*	.	.	0.0%	1.1
Nc1ncc(N=Nc2cc(C(=O)O)ccc2Cl)s1	70.8µM*[quencher]	1.1	-3.7%	19.1%	-0.6%	-0.2
CCOP(=O)(c1ccccc1)c1nc(-c2ccccc2C)oc1N1CCCCC1 (configuration not stated)	-4.6%	-3.8	10µM*	3.0%	-4.9%	-2.2
CCC(C)(C)C(=O)Nc1cc([N+](=O)[O-])ccc1F	0.1µM*[quencher]	-0.2	15.1%	-21.5%[53 µM]	-4.5%[46.1 µM]	25.2
CCOC(=O)C1=C(C)NC(=O)C1CC(=O)Nc1ccccc1 (configuration not stated)	0.8%	-42.5*	7.7%[46.1 µM]	9.0%	0.1%[46.1 µM]	13.9
Cc1cc(C)cc(NC(=O)Cn2c(SCc3cc(C)ccc3C)nc3ccncc32)c1	-2.2%	0.3	-20.9%	2.0%	.	-21.3
O=C(CS(=O)c1ccc(C(F)(F)F)cc1[N+](=O)[O-])Oc1ccccc1 (configuration not stated)	-0.7%	-39.3*	-10.4%[46.1 µM]	13.1%	-5.1%	-70.7*
Cc1cc(C=O)c(C)n1-c1ccc(NC2CCCC2)c([N+](=O)[O-])c1	-23.2%	.	-15.8%[46.1 µM]	10.9%	-3.7%	-100.0*
CNc1ccc(Br)cc(C(=O)/C=C/c2ccc(OC)cc2OC)c1=O	-3.8%	-38.5*	-27.8%	3.3%	2.4%[46.1 µM]	-12.1
Brc1ccc(C2Nc3cccc4cccc(c34)N2)o1	2.82µM*[quencher]	-25.6	8.1%[46.1 µM]	24.3%	-1.6%	1.9
COc1ccc(-c2nnn(CC(=O)N(CCCN3CCOCC3)C(C(=O)NC3CCCC3)c3ccc(C)o3)n2)cc1 (configuration not stated)	-2.2%	0.3	10µM*	-6.8%	-1.4%	-3.2
CC(=O)c1cccc(NC(=O)CSc2nnc3ccc(-c4ccc(Br)cc4)nn23)c1	0.8%	.	.	-2.2%	.	.
Cc1ccc(CNC(=O)Cn2c(=O)cc(C)c3c(C)nn(-c4cccc(F)c4)c32)cc1	2.7%	.	.	-0.8%	.	.
CCOC(=O)CSc1nc2ccccc2c(=O)n1CCN1CCOCC1	-4.7%	1.4	-4.9%[46.1 µM]	-9.0%	5.3%[46.1 µM]	1.1
COc1cccc(-c2cc(C(F)(F)F)nc(-n3cccn3)n2)c1	0.3%	0.1	-6.9%[46.1 µM]	8.8%	-7.3%	1.8
